The source of these data is PubChem BioAssay (NCI).

The panel holds about 83,000 compounds, 20% with a hit somewhere; the sample as a whole holds those more often.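 Each cell line was grown in a 96-well plate and treated with one concentration of compound for 48 hours. Values below 10 were considered active.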 A number with no mark means an inactive call. The source made the active and inactive calls.

Experiment in all cases: NCI-60 one-dose screen, 48 h (100 = growth as untreated, 0 = no growth, -100 = all killed)
What all share (details): 10 µM unless noted

For test [1], the system named is OVCAR-8 ovarian.
Test [2] relates to OVCAR-5 ovarian.
Test [3] concerns OVCAR-4 ovarian.
Test [4] relates to SK-OV-3 ovarian.
The test system of test [5] is IGROV1 ovarian.
Test [6] concerns OVCAR-3 ovarian.
For test [7], the system named is HS 578T breast.
Test [8] has as its system NCI/ADR-RES ovarian.
For test [9], the system named is T-47D breast.
For test [10], the system named is BT-549 breast.
Test [11] has as its system MDA-MB-435 melanoma.
The subject of test [12] is SW-620 colon.
Test [13] concerns MCF7 breast.
In test [14] the test system is HCT-116 colon.
The test system of test [15] is HCC-2998 colon.
The test system of test [16] is KM12 colon.
Test [17] relates to RPMI-8226 leukemia.

In the case of `COc1ccc(C(=O)CN2C(=O)NC(c3ccccc3)(c3ccccc3)C2=O)cc1`, the growth is 95.2% in test [1]; 98.7% in test [2]; 99.8% in test [3]; 102% in test [4]; 115% in [5]; 107% in test [6]. The growth was 89.3% in [7]; 102% in test [8]; 95.2% in [9]; 105% in test [10]; 104% in [11]; 96.8% in [12]. In addition, the growth in test [13] was 102%; in [14], 106%; in test [15] it was 106%; in [16], 109%.

`CCC(C)CC(N)O` (stereo not drawn): the growth in test [17] is 111%; in [1], 107%; in [2], 99.9%; in test [3], 109%; in test [4] it was 111%; in test [6], 110%. In addition, the growth was 109% in [8]; 137% in test [9]; 108% in test [10]; 104% in test [11]; 108% in test [12]; 101% in test [13]. Besides, the values for the growth in test [14], in test [15] and in test [16] were 111%, 112% and 102%, respectively.

Turning to `COc1cc(CCNc2cnc3cc(N)cc(N)c3n2)cc(OC)c1`, the growth in [17] was 86%; in [1], 98.6%; in test [2], 92.3%; in test [4] it was 168%; in test [5] it was 103%; in [6] it was 92.6%. The growth in [7] is 132%; in [8] it was 105%; in test [9] it was 140%; in test [10], 113%; in test [11], 115%; in test [12] it was 111%. Moreover, the growth in test [13] was 96.9%; in [14] it was 103%; in [15], 139%; in test [16], 106%.

As to `C[C@H]1C[C@@H](n2cnc3c(N)nccc32)[C@H](O)[C@@H]1O`, the growth is 117% in [17]; 99% in [1]; 110% in [3]; 117% in test [4]; 560% in test [5]; 120% in test [6]. For the same molecule, the growth in test [7] was 109%; in test [8], 128%; in [9], 102%; in test [10], 93.7%; in test [11], 113%; in [12], 87.2%. Besides, the growth in [13] is 90.1%; in test [14], 86.8%; in [15] it was 101%; in test [16], 80.8%.

Turning to `Nc1cc2c(cc1Br)[nH]c(=O)c1ccccc12`, the growth in test [1] is 39.9%; in test [2] it was 94%; in test [3] it was 24.8%; in test [4], 62.4%; in [5], 19%; in [6], 2.99% (active). For the same molecule, the growth in test [7] was 73.3%; in [8], 63%; in test [9], 29.6%; in test [10] it was 65.1%; in test [11], -42.6% (active); in test [12], 61%. Also, the growth is 15.9% in [13], 19.2% in test [14], 68% in test [15] and 26.2% in [16].

As for `O=C(CN1CCN(c2cccc(Cl)c2)CC1)N1CCN(c2nnc(-c3ccc(Cl)cc3)c(-c3ccc(Cl)cc3)n2)CC1`, the growth was -33.5% (active) in test [17]; 96.3% in test [2]; 76.8% in test [3]; 105% in test [4]; 72.6% in test [6]; 61.9% in test [7]. The growth in test [8] is 70.6%; in [9], 50.1%; in [10], 87.8%; in test [11], 72.3%; in [12] it was 76.7%; in test [13], 55.4%. The figures for the growth in test [14], in [15] and in test [16] were 53.5%, 83.6% and 57.6%, respectively.

In the case of `OCCN1CCN(CC/C=C2/c3ccccc3Sc3ccc(C(F)(F)F)cc32)CC1`, the growth in test [1] is 88.5%; in test [2], 82.4%; in test [3] it was 66.5%; in test [4], 73.1%; in test [5], 55.8%; in test [6], 80%. Besides, the growth in test [7] is 67.7%; in [8], 76.1%; in [9], 62.5%; in [10] it was 75.2%; in test [11], 35.2%; in test [12] it was 83.5%. The growth in test [13] was 56.6%; in test [14], 41.5%; in test [15] it was 21.4%; in test [16] it was 63.4%.

Take `O=C(N/N=C/c1cc(Cl)ccc1O)C(=O)N/N=C/c1cc(Cl)ccc1O`: the growth in [17] is 71.9%; in test [1], 60.8%; in test [2] it was 72.5%; in [4], 64.1%; in test [5] it was 50.3%; in [6], 15.5%. The growth is 44.2% in [8]; 86.9% in [10]; 67.8% in test [11]; 61.3% in [12]; 60.2% in test [14]; 59.5% in test [15]. In addition, the growth in test [16] is 59.1%.

Take `COc1ccc(C(=O)c2no[n+]([O-])c2C(=O)c2ccc(OC)cc2)cc1`: the growth in [17] was -68.1% (active); in test [2], 89.8%; in test [3] it was -68.5% (active); in [4] it was 113%; in test [6], -100% (active); in test [8], 96.2%. The growth in test [9] is 24.7%; in test [11] it was 44.3%; in test [12] it was -82.9% (active); in [13], 30.9%; in [14], -98.1% (active); in test [15], 110%. Also, the growth in test [16] is 102%.

With `NCCCOc1cc2ccccc2cc1C(=O)Nc1ccc(Cl)cc1OC(=O)c1cc2ccccc2cc1OCCCN`, the growth in test [17] is -46.6% (active); in test [1], -77% (active); in [2], -92.7% (active); in test [4] it was -90.8% (active); in test [6], -99.1% (active); in test [7] it was -46.8% (active). Also, the growth in test [8] was -61.5% (active); in test [9], -55.9% (active); in test [11], -76.9% (active); in test [12], -94.9% (active); in test [14], -92.6% (active); in test [16] it was -96.5% (active).

As for `CC[C@@H](C)/C=C(C)/C=C/C(=O)c1c(O)c(-c2ccc(OC(=O)[C@@]34CC[C@@](C)(C(=O)O3)C4(C)C)cc2)cn(O)c1=O`, the growth in test [1] was 20.4%; in test [2], 55.7%; in [4], 28.3%; in test [7], 57.2%; in test [8], 3.91% (active); in test [9], 34.7%. The growth was -0.686% (active) in test [10]; 22.2% in [11]; 37.3% in test [12]; 15.6% in test [13]; 17.1% in test [14]; -10.3% (active) in [15]. In [16], the growth is 18.4%.

As to `COC1=CC(c2ccc[nH]2)=N/C1=C\c1[nH]c(C)c(C(=O)CCCCC(=O)NC(C)(C)C)c1C`, the growth is 35.4% in test [17]; 28.2% in test [1]; 48.3% in test [2]; 39.6% in test [3]; 102% in test [4]; 18.4% in test [6]. Besides, the growth in test [8] was 30.1%; in test [9] it was 40.1%; in [10] it was -11.2% (active); in [11], 7.73% (active); in test [13] it was -15.1% (active); in [15], 30.5%. Besides, the growth in [16] is 20.5%.

As for `O=C(N/N=C/c1ccccc1Cl)c1cccc2ccccc12`, the growth in test [1] was 82.2%; in test [2], 104%; in test [3] it was 103%; in [4] it was 98.6%; in [6], 110%; in test [7], 95.6%. Also, the growth in test [8] is 107%; in test [9], 98.5%; in [10], 117%; in [11] it was 105%; in test [12], 105%; in test [13], 90.9%. The growth was 102% in test [14], 110% in [15] and 97.3% in [16].

With `Cc1c(C(N)=O)sc2c1c(=O)n(Cc1ccccc1)c1nnc(S(C)(=O)=O)n21`, the growth in [2] is 135%; in [3] it was 64.5%; in test [4] it was 103%; in test [5], 106%; in test [6], 79.6%; in test [7] it was 87.5%. In addition, the growth is 100% in [8]; 89.4% in test [9]; 78.9% in [10]; 81.7% in test [11]; 94.3% in test [12]; 73.3% in [13]. Besides, the growth in test [14] is 79.6%; in test [15] it was 103%; in test [16], 109%.

On to `O=C(Nc1ccc(-n2cc(-c3ccncc3)c(-c3ccc(Cl)c(O)c3)n2)cc1)Nc1ccc(Cl)c(C(F)(F)F)c1`, for which the growth in [1] is 1.06% (active); in test [2] it was 30.1%; in test [3], 16.1%; in test [4], 3.02% (active); in test [5], -0.0868% (active); in test [6], 2.48% (active). Besides, the growth was -38.6% (active) in test [7]; 6.63% (active) in test [8]; 4.31% (active) in test [9]; -37.7% (active) in test [11]; 11% in [12]; -0.973% (active) in test [13]. In addition, the growth in [14] was -15.8% (active); in [16], 1.21% (active).

Consider `O=C(Cc1ccccc1[N+](=O)[O-])c1ccc2c(c1)OCO2`, for which the growth in test [1] was 104%; in test [2] it was 104%; in test [3] it was 102%; in test [4], 90.1%; in test [5], 114%; in test [6], 103%. Further, the growth in [7] was 93.3%; in [8], 106%; in [9], 94.4%; in test [11] it was 102%; in test [12], 99%; in [13], 96.5%. Moreover, the growth in test [14] was 103%; in [15], 116%; in test [16], 107%.

`CCn1cc(C(=O)O)c(=O)c2cc(F)c(N3CCN(S(=O)(=O)c4ccc(Cl)cc4)CC3)cc21`: the growth in test [17] is 13.4%; in [1], 12.6%; in test [3], 37.7%; in [4], 40.8%; in test [5], 9.37% (active); in test [6] it was 28.2%. Also, the growth in [7] was 18.9%; in test [8] it was 68.7%; in test [9], 41.1%; in test [10], 12.6%; in test [11], 25.1%; in test [12] it was 24%. Besides, the growth was 14.3% in [13], 4.8% (active) in [14], 24.5% in test [15] and 4.3% (active) in test [16].

In the case of `O=C(/C=C/c1cccc(O)c1)c1cccc(-n2cc(-c3ccc(Cl)cc3)[nH]c2=O)c1`, the growth is -53.2% (active) in test [17]; -2.92% (active) in test [1]; 10.4% in test [3]; 37.7% in [4]; -42.9% (active) in test [5]; -79.7% (active) in test [6]. Also, the growth was -48.4% (active) in test [7]; 3.39% (active) in test [8]; -42.5% (active) in test [10]; -9.55% (active) in test [11]; -75.4% (active) in [12]; -8.69% (active) in test [13]. In addition, the growth was -85.2% (active) in test [14] and -73.3% (active) in [16].

Take `CC(=O)OC1/C=C\CC/C=C\C1` (stereo not drawn): the growth was 101% in test [17]; 98.8% in test [1]; 97.4% in test [2]; 105% in test [4]; 110% in [5]; 115% in test [6]. For the same molecule, the growth in test [7] was 101%; in [8] it was 122%; in [10] it was 110%; in test [11], 103%; in test [12] it was 101%; in test [13] it was 106%. Besides, the growth is 107% in test [14], 129% in test [15] and 103% in test [16].
